gsp antagonist: gsp mutant antagonism; 340,000 tested, 0.4% active; Potency, µM (titrated, usually from 76.9 µM), inactives show top-dose activity change, negative = inhibition, actives largely listed as inhibitors; gsp-mutant cells, cAMP HTRF, 30 min; calls by dose curve; cell line not stated here;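 note: intracellular cAMP measured with PDE inhibitor Ro 20-1724 present during compound exposure; % is set by controls: 0 for no effect and ±100 for the full control effect; nearly all actives have a fitted effect of over 65% in size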
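Cells, 2000/well, grown 16–24 h in DMEM 10% FBS with 0.5 mg/ml G418, then compounds plus […] (300 uM addition stock), 30 min at 37C. cAMP read by HTRF (cAMP-d2 and anti-cAMP antibody-K in lysis buffer) after 30 min RT.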
Rango-impB inh: prevents formation of the Rango-importin beta complex. Q14974. Rango CFP/YFP FRET sensor + importin beta, 45 min. Potency, µM (highest dose often 92.2 µM), for inactives: at the highest dose inhibition of complex formation. 340,000 tested, 0.031% active;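 note: 0% = DMSO wells and 100% = buffer wells lacking importin beta; nearly all actives have a fitted effect of over 15% in size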
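FRET biosensor (snurportin 1 IBB flanked by EYFP and cerulean), 50 nM, with compound 5 min, then 0.125 microM importin beta in PBS, 1 mM DTT, 0.02% Tween-20, 0.1% BSA. CFP/YFP ratio read after 45 min at room temperature; pre-read flags interference.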
Rango release inh: prevents RanGTP from dissociating the Rango-importin beta complex; O95149+P62826; Biochemical FRET Rango-importin beta, RanGTP-induced dissociation; Potency, µM (highest dose often 46.1 µM), inactives show at the highest dose activity change, negative = inhibition; 340,000 tested, 0.071% active; AID 540253; note: % of control where 0% means no effect; nearly all actives have a fitted effect of over 45% in size
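Rango/importin beta premix (0.1/0.25 uM final), PBS + 1 mM DTT + 0.02% Tween-20 + 0.1% BSA; cpd 5 min RT; FRET pre-read; + RanGTP-RCC1 (0.6 uM Ran, 2 mM GTP, 0.2 uM RCC1); 45 min RT; FRET post-read, ex 430, em 486/530 nm.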
S-ASM inh: blocks human secretory acid sphingomyelinase; 340,000 tested, 0.006% active; placental ASM, HMU-PC fluorogenic substrate, 60 min; Potency, µM (highest dose often 57.5 µM), for inactives: at the top dose activity change, negative = inhibition, actives largely listed as inhibitors; P17405; active = well fitted inhibition curve with a large enough effect; inconclusive = small, poorly fitted or top-dose-only effect; inactive = no such curve, though single readings can be large or run the other way
Target sequence (P17405 47-631 limits assumed): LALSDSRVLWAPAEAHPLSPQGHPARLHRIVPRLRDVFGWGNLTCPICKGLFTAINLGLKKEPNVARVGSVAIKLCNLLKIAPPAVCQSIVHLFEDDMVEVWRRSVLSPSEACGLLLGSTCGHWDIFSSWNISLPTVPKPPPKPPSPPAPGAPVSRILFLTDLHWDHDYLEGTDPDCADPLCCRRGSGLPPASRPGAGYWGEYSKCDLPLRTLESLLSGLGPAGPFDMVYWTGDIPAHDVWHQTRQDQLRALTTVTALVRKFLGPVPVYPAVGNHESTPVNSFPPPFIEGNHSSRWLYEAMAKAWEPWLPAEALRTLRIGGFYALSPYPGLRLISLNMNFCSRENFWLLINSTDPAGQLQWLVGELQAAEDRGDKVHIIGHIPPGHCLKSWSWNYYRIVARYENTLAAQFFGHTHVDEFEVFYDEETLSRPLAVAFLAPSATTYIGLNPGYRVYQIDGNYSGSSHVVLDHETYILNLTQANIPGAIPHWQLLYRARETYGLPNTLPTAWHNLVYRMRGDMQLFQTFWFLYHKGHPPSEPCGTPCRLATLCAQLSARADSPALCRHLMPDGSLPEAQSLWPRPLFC
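Human placenta-derived ASM preincubated with compound 10 min at room temperature, then reacted with 9 uM (final) fluorogenic HMU-PC substrate for 60 min at 37 C. Stop solution raises pH to 10; fluorescence read at Ex 386/Em 447 nm.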
gsp ag: gsp mutant agonism. gsp mutant cells, cAMP HTRF, 30 min. Potency, µM (doses to about 76.9 µM), inactives show at the top dose activation (cAMP increase), actives largely listed as activators. 340,000 tested, 0.13% active; active = well fitted activation curve with a large enough effect; inconclusive = small, poorly fitted or top-dose-only effect, or another doubt; inactive = no such curve, though single readings can be large or run the other way; cell line not stated here;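 note: phosphodiesterase inhibitor Ro 20-1724 added with compounds to block cAMP breakdown; nearly all actives have a fitted effect of over 60% in size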
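Cells stably selected in G418 were plated at 2000/well, grown 16-24 hr, then given compounds in DMSO with the PDE inhibitor […] (300 uM solution added) for 30 min at 37C; cAMP was read by HTRF.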
Starred values were filed as active, the others as inactive; [ ] = remark or other dose. Rows were chosen to be rich in hits. Some 0.67% of all compounds tested hit in one or more screens of this group. Unless noted, calls come from the whole dose curve. Potency is the fitted concentration of half-maximal effect.

`COC(=O)c1ccc(CNC(=O)Cn2cnc3c(SC)nc(N)nc32)cc1` gave gsp antagonist 3.7%, Rango-impB inh 2.5%, Rango release inh 1.8% and S-ASM inh -2.5%.
`Cc1cc(Br)ccc1NC(=O)CNC(=O)CN(C)C1CCS(=O)(=O)C1` (stereo not drawn) gave gsp antagonist 11.8%, Rango-impB inh 0.5%, Rango release inh 10.3%, S-ASM inh 0.1% and gsp ag 11.6%[15.4 µM].
Screening COc1ccc(OCC(=O)Nc2ccc(C(=O)Nc3ccccc3C(=O)O)cc2)cc1 returned gsp antagonist 39.8µM*, Rango-impB inh -0.6%, Rango release inh -0.9%, S-ASM inh 0.8% and gsp ag 16.4%.
Screening Cc1c(C(=O)N2CCCCC2C)sc2ncnc(N3CCc4ccccc4C3)c12 (stereo not drawn) returned gsp antagonist 11.2µM*, Rango-impB inh 6.1%, Rango release inh -22.1%, S-ASM inh -4.2% and gsp ag 5.9%[15.4 µM].
COc1cc(C(=O)Nc2ccc(C)cn2)ccc1OCC(=O)N1CCOCC1 was read as gsp antagonist -4.3%, Rango-impB inh 1.4%, Rango release inh 2.0%, S-ASM inh -2.2% and gsp ag 29.3%.
For Cc1ccccc1C(=O)Nc1scc(-c2ccc(Br)cc2)c1C(=O)O the results were gsp antagonist 39.8µM*, Rango-impB inh -0.7%, Rango release inh 2.3%, S-ASM inh -1.0% and gsp ag 5.6%[15.4 µM].
Screening CCOC(=O)c1c(NC(=O)C2CC(Cl)=CCC2C(=O)O)sc2c1CC(C)(C)OC2 (stereo not drawn) returned gsp antagonist 14.1µM*, Rango-impB inh -3.1%, Rango release inh -14.0%, S-ASM inh -3.2% and gsp ag 22.8%[15.4 µM].
O=C(CCC(=O)NNC(=O)c1ccccc1[N+](=O)[O-])NCc1ccccc1 was read as gsp antagonist 15.8%, Rango-impB inh -3.0%, Rango release inh 10.2%, S-ASM inh -1.3% and gsp ag -1.4%[15.4 µM].
`CCOC(=O)c1c(NC(=O)C2CC2)sc2c1CC(C)(C)OC2` gave gsp antagonist -14.5%, Rango-impB inh 3.9%, Rango release inh -13.7%, S-ASM inh 0.5% and gsp ag 1.7%.
For O=C(Nc1nnc(C2CC2)s1)C1COc2ccccc2O1 (stereo not drawn) the results were Rango-impB inh inconclusive, Rango release inh 3.6%, S-ASM inh 1.7% and gsp ag 3.4%[15.4 µM].
`CCc1cc2c(=O)c(-c3ccc4c(c3)OCCO4)c(C)oc2cc1OS(C)(=O)=O` gave gsp antagonist 50.1µM*, Rango-impB inh -3.6%, Rango release inh -11.4%, S-ASM inh -6.8% and gsp ag -19.5%.
`CCOC(=O)N1CCC(=NNC(=O)Cn2ccc(C(F)(F)F)n2)CC1` gave gsp antagonist 1.8%, Rango-impB inh -5.6%, Rango release inh -10.6%, S-ASM inh -0.1% and gsp ag 11.6%[15.4 µM].
CCOC(=O)Cn1cc(Cl)cc(C(=O)Nc2ccccc2)c1=O was read as gsp antagonist -10.1%, Rango-impB inh -0.8%, Rango release inh -0.2%, S-ASM inh -0.5% and gsp ag 13.1%.
`COc1ccc(-c2csc(NC(=O)c3ccccc3Br)c2C(=O)O)cc1` gave gsp antagonist -28.0%, Rango-impB inh 2.8%, Rango release inh 16.9%, S-ASM inh 4.9% and gsp ag -3.5%[15.4 µM].
Screening CC1CCCCN1C(=O)CSc1nc(C2CC2)nc2ccccc12 (stereo not drawn) returned gsp antagonist -6.2%, Rango-impB inh 0.3%, Rango release inh 1.7%, S-ASM inh -1.2% and gsp ag inconclusive.
`O/N=C/c1cc(Br)ccc1OCc1ccc(F)cc1` gave gsp antagonist -17.0%, Rango-impB inh inconclusive, Rango release inh 16.4µM*, S-ASM inh inconclusive and gsp ag 0.2%.
For C=CCn1c(=O)/c(=C2/SC(C)=C(C)N2CC)s/c1=C1/C(=O)N(CC)C(=S)N1c1ccccc1 the results were gsp antagonist -1.6%, Rango-impB inh -0.3%, Rango release inh 4.6%, S-ASM inh 1.9% and gsp ag -31.8%.
CS(=O)(=O)Nc1ccc(C2=NN(C(=O)c3ccco3)C(c3ccccc3F)C2)cc1 (stereo not drawn) was read as gsp antagonist 28.2µM*, Rango-impB inh -0.1%, Rango release inh -17.6%, S-ASM inh -0.4% and gsp ag -31.6%.
For Cn1cc(C(=O)C(=O)NC2CCCCC2)c2ccccc21 the results were gsp antagonist 50.1µM*, Rango-impB inh 5.2%, Rango release inh -6.3%, S-ASM inh -2.2% and gsp ag 26.1%.
`Cc1ccc(/C=N\NC(=O)/C(=C\Nc2nccc(C)n2)NC(=O)c2ccccc2)cc1` gave gsp antagonist -1.8%, Rango-impB inh inconclusive, Rango release inh -22.8%, S-ASM inh -2.5% and gsp ag 3.8%[15.4 µM].
For O=C(Oc1cc2oc(=O)c3c(c2cc1Cl)CCCC3)c1cccs1 the results were gsp antagonist 0.0%, Rango-impB inh inconclusive, Rango release inh 8.2µM*[inhibitor], S-ASM inh inactive and gsp ag 10.3%.
Cc1ccc2nc(-c3ccc(NS(C)(=O)=O)cc3)cc(-c3ccccc3)c2c1 was read as gsp antagonist -8.7%, Rango-impB inh inconclusive, Rango release inh 8.91µM*, S-ASM inh 8.9% and gsp ag 35.9%.
Cc1nnc(N2C(=O)C(=O)/C(=C(/O)c3ccc4c(c3)CC(C)O4)C2c2ccccc2F)s1 (stereo not drawn) was read as gsp antagonist -13.6%, Rango-impB inh inconclusive, Rango release inh inconclusive, S-ASM inh -3.5% and gsp ag 20µM*.
CC(=O)N1CCN(C(=O)CCc2nc3ccccc3c(=O)[nH]2)CC1 was read as gsp antagonist 4.5%, Rango-impB inh -1.1%, Rango release inh -0.3%, S-ASM inh 1.0% and gsp ag -36.9%.
`CC(=O)N(/C=C1\SC(=S)N(c2ccccc2)C1=O)c1ccccc1` gave gsp antagonist -4.1%, Rango-impB inh inconclusive, Rango release inh 16.4µM*, S-ASM inh -12.3% and gsp ag 3.0%.
Screening CC(OC(=O)CN(C)S(=O)(=O)c1ccc(Cl)cc1)C(=O)Nc1ncc(Cl)cc1Cl (stereo not drawn) returned gsp antagonist -21.9%, Rango-impB inh 1.6%, Rango release inh -12.3%, S-ASM inh 0.1% and gsp ag -1.1%.
For CC(C)c1ccc(NC(=O)C2CSC3(C)CCC(=O)N23)cc1 (stereo not drawn) the results were gsp antagonist 0.2%, Rango-impB inh 1.2%, Rango release inh -3.2%, S-ASM inh 1.0% and gsp ag -28.1%.

High-throughput results (PubChem BioAssay)
